Sampled rows, rich in hits. Any-hit rate of the full collection: about 1.7%.
Mtb hypoxia inh: Mtb hypoxia fluorescent reporter inhibition; M. tuberculosis hypoxia-regulated fluorescent reporter, fluorescence; AID 1159583; actives 0.1% (n = 300,000); fluorescence inhibition, % (test concentration not listed); in the data active = fluorescence inhibition mostly above about 23%, no sharp cut-off; inactive = mostly below about 17%
Mtb betalactam: beta-lactam sensitization of Mtb H37Rv; inhibition, % at 25 µM; M. tuberculosis H37Rv growth with meropenem, percent inhibition; actives 0.27% (n = 330,000); call rule not given here;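 also: growth measured after seven days incubation then overnight dye step; 0% = bacteria only wells and 100% = bacteria with antibiotic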
CCHF vOTU inh: blocks the CCHF virus ovarian tumor domain protease. actives 0.55% (n = 370,000). CCHFV vOTU protease, Pep-AMC fluorescence. inhibition, % at 11.5 µM; in the data active = inhibition above about 30%; also: 0% = vehicle wells with enzyme and 100% = no enzyme wells
RecA splice inh: inhibitors of M. tuberculosis RecA intein splicing | AID 2221 | inhibition, % (no concentration beside the values) | actives 0.75% (n = 290,000) | cell-free RecA intein splicing, fluorescence | P9WHJ3; in the data active = inhibition above about 30%; inconclusive = no clear call, values can overlap the other calls;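 also: 0% = vehicle wells and 100% = reference inhibitor control wells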
Target sequence (P9WHJ3 whole entry, looked up, canonical isoform): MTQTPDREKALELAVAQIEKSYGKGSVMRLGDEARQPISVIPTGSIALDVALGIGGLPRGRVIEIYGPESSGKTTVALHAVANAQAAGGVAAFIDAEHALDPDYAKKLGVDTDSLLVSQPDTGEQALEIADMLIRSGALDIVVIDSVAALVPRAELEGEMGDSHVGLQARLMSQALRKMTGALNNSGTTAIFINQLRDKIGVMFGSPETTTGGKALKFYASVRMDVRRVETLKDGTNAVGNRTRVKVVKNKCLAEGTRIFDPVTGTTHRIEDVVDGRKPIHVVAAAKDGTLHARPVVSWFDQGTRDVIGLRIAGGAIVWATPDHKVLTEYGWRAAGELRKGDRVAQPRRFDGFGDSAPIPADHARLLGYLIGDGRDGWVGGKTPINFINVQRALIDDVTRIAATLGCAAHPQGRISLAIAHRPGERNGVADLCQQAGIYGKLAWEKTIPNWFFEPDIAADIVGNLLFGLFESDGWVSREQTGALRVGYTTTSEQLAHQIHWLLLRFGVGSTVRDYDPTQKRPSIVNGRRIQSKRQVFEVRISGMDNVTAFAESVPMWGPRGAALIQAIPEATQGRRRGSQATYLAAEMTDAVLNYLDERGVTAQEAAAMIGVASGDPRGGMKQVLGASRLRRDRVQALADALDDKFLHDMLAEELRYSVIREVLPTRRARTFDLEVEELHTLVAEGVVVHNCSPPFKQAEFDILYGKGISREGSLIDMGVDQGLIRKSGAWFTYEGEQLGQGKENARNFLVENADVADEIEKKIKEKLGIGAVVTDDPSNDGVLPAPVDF
PfHsp40 yeast: compounds rescuing yeast from Plasmodium falciparum HSP40 toxicity; S. cerevisiae expressing PfHsp40, growth rescue, ATP luminescence; growth rescue, % at 12.5 µM; actives 0.68% (n = 340,000); AID 504582; in the data active = growth rescue above about 28%, passing the limit was not always enough; inconclusive = no clear call, values can overlap the other calls;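 also: yeast W303a lacking pdr1 and pdr3 grown in galactose medium; growth measured after three days at 30 °C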
* hit, by the source's call; ? = inconclusive; / = not tested or not shown.

SMILES	Mtb hypoxia inh	Mtb betalactam	CCHF vOTU inh	RecA splice inh	PfHsp40 yeast
O=C1CCC=CCC(CC(=O)N(CCO)Cc2ccccc2)C(=O)NCC(c2ccccc2)O1 (stereo unspecified)	9	/	/	/	/
O=C(N/N=C/C(Cl)=C/c1ccc([N+](=O)[O-])cc1)C(=O)Nc1ccc(C(=O)O)cc1	/	9	-2	4	85*
CCOC(=O)c1sc2nc(CC(=O)OC)nc(NCCN(CC)CC)c2c1C	6	-11	-30	0	74*
CCOc1ccc(C(=O)Nc2ccc(Cc3ccncc3)cc2)cc1Br	12	-4	-9	14	60*
Cc1cccc(Cn2c(N3CCCCC3C)nc3c2c(=O)[nH]c(=O)n3C)c1 (stereo unspecified)	0	3	30*	0	0
COc1ccc(C)cc1NC(=O)CSc1nnc(COc2ccc(Cl)cc2)n1Cc1ccco1	4	-2	1	2	48*
CCOc1ccc(C=Nn2c(SC)nnc2-c2ccccc2)cc1OCC	2	/	/	/	/
CCNC(=O)CCSc1nc2cc(Cl)ccc2o1	21	-6	6	/	111*
O=C(NC(=C(Cl)Cl)S(=O)(=O)c1ccc(Cl)cc1)c1ccccc1	0	0	16	30*	1
CCCCCc1ccc(OCCCC[n+]2ccccc2)c(CCCCC)c1	/	99	/	3	135*
COc1ccc(Cl)cc1NC(=O)COC(=O)/C=C/c1c(C)nn(C2CCS(=O)(=O)C2)c1Cl (stereo unspecified)	/	-14	12	1	1
CCOC(=O)c1ccc(N2Cc3ccccc3C2=NC(=O)c2cccc([N+](=O)[O-])c2)cc1	10	94	-1	/	1
c1ccc(Sc2ncnc3ccccc23)cc1	/	1	3	40*	0
CCOC1OC(C(=O)NCc2ccccc2)=CC(C(C)(C)C)C1CCCO (stereo unspecified)	6	/	/	/	/
O=C(NNC(=O)c1ccccc1OCc1ccc(F)cc1)c1ccccc1O	0	9	10	8	43*
COC(=O)[C@@]1(Cc2ccc(F)cc2)C2c3cc(C(=O)N(C)C)n(Cc4ccc(OC)c(OC)c4)c3CC2CN1C(=O)c1ccccc1 (stereo partly specified)	-2	/	/	/	/
CN(C)C=Nn1cnc2ccccc2c1=O	-8	/	/	/	/
COc1ccc(N(C(=O)c2ccncc2)S(=O)(=O)c2ccc(OC)c(OC)c2)cc1	/	?	7	7	1
C=C(C)COc1ccc(-c2[nH]ncc2-c2ccccc2)c(O)c1	10	26	10	9	519*
O=C(NC=NOCc1ccc(Cl)cc1Cl)NOCc1c(Cl)cccc1Cl	15	/	/	/	/
CCc1ccc(NC(=O)COC(=O)/C=C/c2c(C)nn(C3CCS(=O)(=O)C3)c2Cl)cc1 (stereo unspecified)	0	-2	10	2	59*
Cc1ccc(-c2nc(Nc3cccc(O)c3)c3ccccc3n2)cc1	5	6	0	4	30*
CC(=NNC(=S)N(Cc1ccccn1)Cc1ccccn1)c1cnccn1	/	/	13	/	113*
Cc1cccc(C(=O)c2cnc3ccccc3c2-c2ccccc2)c1	18	-4	9	33*	7
N#C/C(=N\Nc1cccc(C(F)(F)F)c1)C(=O)c1csc(-c2cccnc2)n1	/	10	24	-2	1
SMILES	Mtb hypoxia inh	Mtb betalactam	CCHF vOTU inh	RecA splice inh	PfHsp40 yeast
COc1cccc(-c2cn(CC3CCC(C4CCC(Cn5cc(-c6cccc(OC)c6)nn5)O4)O3)nn2)c1 (stereo unspecified)	-2	/	/	/	/
CC(C)=CCc1c(O)cc(O)c2c1OC(c1ccc(O)cc1)CC2=O (stereo unspecified)	/	1	4	/	262*
CN(Cc1ccc(Cl)cc1)C(=O)CCl	/	99	-11	63*	-1
COc1cc(C=NNC(=O)CCN2CCN(c3ccccc3)CC2)cc(OC)c1OC	13	/	/	/	/
CCC(C)C(NC(=O)OC(C)(C)C)c1cn(C(CCC(=O)OC(C)(C)C)C(=O)N2CCN(C(=O)OC(C)(C)C)CC2)nn1 (stereo unspecified)	1	/	/	/	/
Cc1nnc(NC(=O)CN2CC(C)OC(C)C2)s1 (stereo unspecified)	-4	-1	14	-4	28*
Cc1nc2ccccc2c(=O)n1N=Cc1cc(Br)ccc1O	-4	/	/	/	/
CCN1C(=C2SC(=S)NC2=O)Sc2ccccc21	9	/	/	/	/
Cc1ccsc1C=NNC(=O)Cn1nnc2ccccc21	10	/	/	/	/
Cc1ccc(NC2=C/C(=N/S(=O)(=O)c3cccs3)c3ccccc3C2=O)cc1C	/	3	1	9	-1
C=CCC[C@H](Cc1ccc(F)cc1)C(=O)OC[C@H](Cc1c[nH]c2ccccc12)NC(=O)[C@@H](CC=C)CC(=O)N(CCO)Cc1ccccc1	/	-2	16	/	-2
